32 molecules from PubChem BioAssay (EPA / NIEHS) can be followed below.

The target of experiment [1] is Retinoic acid receptor alpha (Homo sapiens) (UniProt P10276). Description: NVS_NR_hRAR_Antagonist: NovaScreen (NVS) Nuclear Receptor Binding Assay for human Retinoic Acid Alpha Receptor Antagonism (RAR) (AID 2283358). The procedure, abridged: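 TR-FRET, cell-free, antagonist format; 2 h incubation after dosing; DMSO = baseline; signal loss fitted; 25 uM duplicate primary, then conc. series.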

Experiment [2] addresses human Peroxisome Proliferator-activated Receptor alpha (PPARa), PPARA (gene 5465) (UniProt Q07869). The experiment can be described thus: NVS_NR_hPPARa: NovaScreen (NVS) Nuclear Receptor Binding Assay for human Peroxisome Proliferator-activated Receptor alpha (PPARa) (AID 2283359).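 Note: activity means loss of TR-FRET signal versus DMSO baseline.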 The method in brief:
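Chemicals were first screened in duplicate at 25 uM, and active ones were retested across concentration series. Binding was monitored by TR-FRET one hour after dosing, with decreased signal against DMSO counted as activity.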

The target in experiment [3] is Nuclear receptor subfamily 1 group I member 2 (Homo sapiens) (UniProt O75469). The experiment can be described thus: NVS_NR_hPXR: NovaScreen (NVS) Nuclear Receptor Binding Assay for human Pregnane X Receptor (PXR) (AID 2283365).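 Note: a drop in FRET signal versus DMSO baseline means the compound binds.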 The method in brief:
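Binding was measured by time-resolved fluorescence resonance energy transfer after a 2 h exposure of extracted human PXR protein without cells. Compounds were first tested at 25 uM in duplicate, with concentration series for actives; DMSO defined baseline.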

Experiment [4] addresses human Thyroid Receptor Alpha (TRa), THRA (gene 7067) (UniProt P10827). The experiment can be described thus: NVS_NR_hTRa_Antagonist: NovaScreen (NVS) Nuclear Receptor Binding Assay for human Thyroid Receptor Alpha Antagonism (TRa) (AID 2283362). The method in brief:
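Chemicals were first screened in duplicate at 25 uM, then actives were retested in concentration series. Binding to the extracted receptor was measured 1 h after dosing by AlphaLISA chemiluminescence, with decreased signal versus DMSO scored as activity.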

Experiment [5] addresses Glucocorticoid receptor (Homo sapiens) (UniProt P04150). Description: NVS_NR_hGR: NovaScreen (NVS) Nuclear Receptor Binding Assay for human Glucocorticoid Receptor (GR) (AID 2283363). The procedure, abridged: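 Competitive displacement of a labelled ligand was measured on cell-free receptor preparations after 16 h exposure. Initial testing used 25 uM in duplicate with plate controls; confirmed actives went into concentration series.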

Experiment [6] addresses rat Androgen Receptor (AR), Ar (gene 24208) (UniProt P15207). Description: NVS_NR_rAR: NovaScreen (NVS) Nuclear Receptor Binding Assay for rat Androgen Receptor (AR) (AID 2283366). The method in brief:
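Cell-free radioligand binding on extracts of prostate from testosterone-pretreated rats, read by filter-based scintillation counting 18 h after dosing. Loss of bound signal fitted positively versus DMSO; primary screen in duplicate at 25 uM, actives followed up in concentration series.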

Experiment [7] deals with Estrogen receptor beta (Homo sapiens) (UniProt Q92731). Description: OT_ER_ERbERb_0480: Odyssey Thera (OT) 8-hour HEK293T Protein-Complementation Assay for Estrogen Receptor-beta/-beta Homodimer (AID 2283357).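 Note: active means signal gain over DMSO baseline.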 The method in brief: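 Cells (HEK293T, stable ER-beta LBD PCA pair) are treated 8 hours, fixed and Draq5-stained; signal is fluorescence intensity increase relative to vehicle, fitted in the gain direction.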

Experiment [8] concerns the target guinea pig Sigma Receptor, Non-selective Binding, SIGMAR1 (gene 100135589) (UniProt Q60492). Description: NVS_OR_gSIGMA_NonSelective: NovaScreen (NVS) Nuclear Receptor Binding Assay for guinea pig Sigma Receptor, Non-selective Binding (AID 2283367). The method in brief: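 gp brain membr., radioligand displacement, 1 h, filtration + scint. counting; DMSO = baseline; 25 uM x2 primary, conc.-response confirm.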

The target in experiment [9] is PGR (gene 5241) (UniProt P06401). Description: NVS_NR_hPR: NovaScreen (NVS) Nuclear Receptor Binding Assay for human Progestron Receptor (PR) (AID 2283360).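 Note: active means loss of bound radioligand signal versus DMSO baseline.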 The procedure:
NVS_NR_hPR is a biochemical, single-readout assay that uses extracted gene-proteins from T47D in a cell-free assay. Measurements were taken 18 hours after chemical dosing in a 96-well plate.NVS_NR_hPR is one of one assay component(s) measured or calculated from the NVS_NR_hPR assay. It is designed to make measurements of radioligand binding, a form of binding reporter, as detected with scintillation counting signals by Lysate-based radiodetection technology.Data from the assay component NVS_NR_hPR was analyzed into 1 assay endpoint. This assay endpoint, NVS_NR_hPR, was analyzed in the positive analysis fitting direction relative to DMSO as the negative control and baseline of activity. Using a type of binding reporter, loss-of-signal activity can be used to understand changes in the binding as they relate to the gene PGR. Furthermore, this assay endpoint can be referred to as a primary readout, because the performed assay has only produced 1 assay endpoint. To generalize the intended target to other relatable targets, this assay endpoint is annotated to the nuclear receptor intended target family, where the subfamily is steroidal.
Binding assays used specific radioligands (tritiated, iodinated) with non-radioactive competitive displacement ligands in agonist or antagonist protocols (as indicated) and various reference compounds and inhibitors to titrate specific binding to receptors and transporters. Most enzyme assays (CYPs, kinases, phosphatases, proteases, HDACs) used recombinant protein and specific substrates (fluorescence mostly, some colorimetric and radioactive) and inhibitors, followed by a biochemical separation of substrate and product. All assays for the biochemical HTS were initially run in duplicate at a single concentration (10 uM for CYP450 assays and 25 uM for all others). […] Each assay was run with positive and negative controls, and concurrent controls on every plate. The follow-up (secondary) screen tested active chemical-pairs in concentration series, as well as a few additional assays not tested in the primary screen, some selected negative inactives, and several cases re-run in the concentration series for confirmatory purposes.

Experiment [10] has as its target Retinoic acid receptor alpha (Homo sapiens) (UniProt P10276). The experiment can be described thus: NVS_NR_hRARa_Agonist: NovaScreen (NVS) Nuclear Receptor Binding Assay for human Retinoic Acid Alpha Receptor Agonism (RAR) (AID 2283361). The method in brief:
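Readout is time-resolved fluorescence resonance energy transfer after a 2 h exposure of cell-free extracted receptor protein. Initial testing used 25 uM in duplicate, with concentration-response follow-up for active chemicals.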

Values joined by “and” are separate entries in the source; they are usually repeats but may differ in a detail not shown here. Identical values can stand only once. Inconclusive results are not listed. The source holds several records for some structures; these can differ, active in one and inactive in another. Active and inactive are the calls of the source. Rule for the calls: active = hit-call score of the fitted dose curve at least 0.9, where 1 is the maximum; inconclusive = response in the unintended direction; inactive = score below 0.9.

guinea pig Sigma Receptor, Non-selective Binding, SIGMAR1 (gene 100135589), sequence (Q60492 whole entry, looked up): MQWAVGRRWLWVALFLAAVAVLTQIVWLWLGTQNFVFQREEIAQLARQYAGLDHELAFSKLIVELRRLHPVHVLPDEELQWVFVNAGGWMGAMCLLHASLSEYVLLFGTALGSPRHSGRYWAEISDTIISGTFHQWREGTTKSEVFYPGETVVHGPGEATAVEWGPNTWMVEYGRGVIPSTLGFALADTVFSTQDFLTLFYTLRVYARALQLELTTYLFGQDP
rat Androgen Receptor (AR), Ar (gene 24208), sequence (P15207 whole entry, looked up): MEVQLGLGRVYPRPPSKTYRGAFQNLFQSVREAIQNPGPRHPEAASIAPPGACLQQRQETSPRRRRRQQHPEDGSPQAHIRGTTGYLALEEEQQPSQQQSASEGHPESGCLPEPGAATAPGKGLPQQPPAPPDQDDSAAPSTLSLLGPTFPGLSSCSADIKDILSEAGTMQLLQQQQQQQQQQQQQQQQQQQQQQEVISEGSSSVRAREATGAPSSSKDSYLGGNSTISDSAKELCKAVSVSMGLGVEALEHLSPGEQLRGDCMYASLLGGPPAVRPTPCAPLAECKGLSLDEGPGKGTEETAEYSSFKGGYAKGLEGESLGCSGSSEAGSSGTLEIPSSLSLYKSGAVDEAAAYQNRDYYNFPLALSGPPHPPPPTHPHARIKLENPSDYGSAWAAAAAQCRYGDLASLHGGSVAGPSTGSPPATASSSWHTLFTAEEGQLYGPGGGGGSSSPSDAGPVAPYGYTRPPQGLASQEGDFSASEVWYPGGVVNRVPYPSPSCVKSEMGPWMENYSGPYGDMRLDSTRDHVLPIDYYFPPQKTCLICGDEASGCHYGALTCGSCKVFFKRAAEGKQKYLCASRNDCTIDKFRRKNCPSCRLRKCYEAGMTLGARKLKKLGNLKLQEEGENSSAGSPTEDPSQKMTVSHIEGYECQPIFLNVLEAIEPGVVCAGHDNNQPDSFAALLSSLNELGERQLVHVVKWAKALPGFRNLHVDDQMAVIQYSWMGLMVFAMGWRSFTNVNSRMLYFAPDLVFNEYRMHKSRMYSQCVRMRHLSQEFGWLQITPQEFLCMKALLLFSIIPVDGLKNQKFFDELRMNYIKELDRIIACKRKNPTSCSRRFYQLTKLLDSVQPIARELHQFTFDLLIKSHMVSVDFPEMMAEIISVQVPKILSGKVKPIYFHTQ
human Thyroid Receptor Alpha (TRa), THRA (gene 7067), sequence (P10827 whole entry, looked up): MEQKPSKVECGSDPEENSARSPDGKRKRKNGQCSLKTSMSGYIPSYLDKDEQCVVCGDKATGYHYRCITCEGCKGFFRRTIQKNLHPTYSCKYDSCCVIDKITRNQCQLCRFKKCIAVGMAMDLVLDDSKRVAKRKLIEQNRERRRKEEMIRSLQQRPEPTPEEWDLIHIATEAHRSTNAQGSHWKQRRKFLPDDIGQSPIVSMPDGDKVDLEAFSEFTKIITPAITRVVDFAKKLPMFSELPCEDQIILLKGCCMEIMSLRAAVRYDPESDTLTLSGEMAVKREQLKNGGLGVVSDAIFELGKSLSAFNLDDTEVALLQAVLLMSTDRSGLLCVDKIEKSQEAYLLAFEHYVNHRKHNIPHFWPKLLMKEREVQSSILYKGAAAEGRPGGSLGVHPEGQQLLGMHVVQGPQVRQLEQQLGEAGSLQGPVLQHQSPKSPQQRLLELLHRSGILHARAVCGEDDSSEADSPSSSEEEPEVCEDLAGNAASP
Glucocorticoid receptor (Homo sapiens), sequence (P04150 whole entry, looked up): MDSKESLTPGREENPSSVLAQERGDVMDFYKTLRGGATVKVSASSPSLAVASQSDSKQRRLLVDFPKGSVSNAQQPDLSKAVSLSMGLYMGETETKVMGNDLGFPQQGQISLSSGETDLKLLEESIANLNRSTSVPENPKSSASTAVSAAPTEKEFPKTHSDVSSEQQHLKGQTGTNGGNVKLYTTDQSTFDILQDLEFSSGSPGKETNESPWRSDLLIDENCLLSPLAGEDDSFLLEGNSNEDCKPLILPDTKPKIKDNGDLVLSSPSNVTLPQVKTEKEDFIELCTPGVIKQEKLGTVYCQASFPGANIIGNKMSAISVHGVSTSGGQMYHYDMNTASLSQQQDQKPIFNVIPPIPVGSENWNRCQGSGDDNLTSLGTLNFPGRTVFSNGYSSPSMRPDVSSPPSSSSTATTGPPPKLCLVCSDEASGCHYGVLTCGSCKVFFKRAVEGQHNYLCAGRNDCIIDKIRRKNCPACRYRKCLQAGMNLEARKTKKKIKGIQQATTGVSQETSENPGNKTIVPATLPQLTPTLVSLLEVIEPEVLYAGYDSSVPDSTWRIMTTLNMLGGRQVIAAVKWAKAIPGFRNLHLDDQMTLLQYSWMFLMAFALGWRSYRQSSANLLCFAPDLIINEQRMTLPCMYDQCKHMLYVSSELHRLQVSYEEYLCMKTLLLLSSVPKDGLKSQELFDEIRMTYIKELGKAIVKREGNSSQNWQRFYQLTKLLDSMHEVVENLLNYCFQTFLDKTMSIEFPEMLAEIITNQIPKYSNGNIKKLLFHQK
Nuclear receptor subfamily 1 group I member 2 (Homo sapiens), sequence (O75469 whole entry, looked up): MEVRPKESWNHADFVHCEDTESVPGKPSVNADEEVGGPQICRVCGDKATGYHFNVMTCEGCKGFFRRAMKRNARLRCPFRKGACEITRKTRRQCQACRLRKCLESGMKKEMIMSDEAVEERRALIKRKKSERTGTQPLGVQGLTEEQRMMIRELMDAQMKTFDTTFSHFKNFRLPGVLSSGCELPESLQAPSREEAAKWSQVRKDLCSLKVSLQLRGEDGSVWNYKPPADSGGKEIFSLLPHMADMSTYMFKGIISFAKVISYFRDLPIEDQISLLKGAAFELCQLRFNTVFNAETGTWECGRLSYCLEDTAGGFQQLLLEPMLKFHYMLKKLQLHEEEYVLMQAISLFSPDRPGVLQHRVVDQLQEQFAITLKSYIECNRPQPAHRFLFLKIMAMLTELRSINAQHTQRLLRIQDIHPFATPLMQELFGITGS
human Peroxisome Proliferator-activated Receptor alpha (PPARa), PPARA (gene 5465), sequence (Q07869 whole entry, looked up): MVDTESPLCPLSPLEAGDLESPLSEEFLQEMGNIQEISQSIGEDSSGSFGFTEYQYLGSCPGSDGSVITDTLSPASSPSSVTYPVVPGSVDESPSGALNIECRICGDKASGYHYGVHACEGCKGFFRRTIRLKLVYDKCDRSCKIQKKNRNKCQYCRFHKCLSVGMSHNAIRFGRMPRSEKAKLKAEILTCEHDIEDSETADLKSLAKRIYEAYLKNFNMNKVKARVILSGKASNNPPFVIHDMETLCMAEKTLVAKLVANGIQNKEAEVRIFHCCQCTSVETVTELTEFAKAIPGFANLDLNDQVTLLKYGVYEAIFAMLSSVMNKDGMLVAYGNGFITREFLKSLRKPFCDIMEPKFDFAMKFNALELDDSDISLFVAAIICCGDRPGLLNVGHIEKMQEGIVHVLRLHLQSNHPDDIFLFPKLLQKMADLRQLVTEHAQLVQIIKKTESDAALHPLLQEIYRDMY
Retinoic acid receptor alpha (Homo sapiens), sequence (P10276 whole entry, looked up): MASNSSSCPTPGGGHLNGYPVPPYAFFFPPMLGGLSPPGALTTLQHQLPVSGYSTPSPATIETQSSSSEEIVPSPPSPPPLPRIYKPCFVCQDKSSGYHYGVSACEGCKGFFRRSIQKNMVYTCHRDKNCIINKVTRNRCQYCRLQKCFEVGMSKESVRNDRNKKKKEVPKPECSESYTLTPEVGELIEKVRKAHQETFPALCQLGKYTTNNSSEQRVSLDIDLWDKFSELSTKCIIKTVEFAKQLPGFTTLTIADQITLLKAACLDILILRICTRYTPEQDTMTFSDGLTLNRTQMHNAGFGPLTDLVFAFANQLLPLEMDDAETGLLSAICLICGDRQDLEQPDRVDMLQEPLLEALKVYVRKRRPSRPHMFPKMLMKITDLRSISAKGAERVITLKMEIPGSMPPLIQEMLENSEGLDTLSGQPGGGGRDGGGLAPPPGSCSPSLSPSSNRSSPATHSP
Estrogen receptor beta (Homo sapiens), sequence (Q92731 whole entry, looked up, the tested form may be a part): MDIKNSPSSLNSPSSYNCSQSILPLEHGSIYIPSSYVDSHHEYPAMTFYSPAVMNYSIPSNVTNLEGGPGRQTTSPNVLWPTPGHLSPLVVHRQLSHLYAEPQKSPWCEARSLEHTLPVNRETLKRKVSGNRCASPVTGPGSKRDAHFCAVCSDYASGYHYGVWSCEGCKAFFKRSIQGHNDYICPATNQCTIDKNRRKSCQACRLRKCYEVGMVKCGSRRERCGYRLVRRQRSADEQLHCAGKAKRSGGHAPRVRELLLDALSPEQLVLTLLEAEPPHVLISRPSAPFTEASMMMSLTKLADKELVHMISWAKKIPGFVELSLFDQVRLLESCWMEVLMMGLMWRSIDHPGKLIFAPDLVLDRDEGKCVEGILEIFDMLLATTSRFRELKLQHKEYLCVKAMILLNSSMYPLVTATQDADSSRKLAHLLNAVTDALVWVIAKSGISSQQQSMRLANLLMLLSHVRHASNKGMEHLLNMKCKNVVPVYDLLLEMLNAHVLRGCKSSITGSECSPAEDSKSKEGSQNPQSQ

Regarding `CC1(C)CN=C(NN=C(/C=C/c2ccc(C(F)(F)F)cc2)/C=C/c2ccc(C(F)(F)F)cc2)NC1`, the AC50 in experiment [1] is 25 µM (active); in experiment [3], 7.48 µM (active). Also, the molecule was called inactive in experiment [2].
Take `CCCCCCCc1ccc(O)cc1`: the result in [4], in experiment [5], in [3] and in [6] was inactive. In addition, the AC50 in experiment [5] is 33.3 µM (active).
As for `CCN(CC)c1ccccc1`, the molecule was called inactive in experiment [7] and in experiment [8].
Consider `CC(C)(C)c1ccccc1OP(=O)(Oc1ccccc1)Oc1ccccc1`, for which the outcome in experiment [9] was inactive.
For the molecule `CSC(C)(C)C=NO`, the call in [9] and in experiment [5] was inactive.
On to `O=P(OCC(Br)CBr)(OCC(Br)CBr)OCC(Br)CBr` (stereo unspecified), for which the molecule was classed as inactive in [7] and in experiment [2]. Besides, the half-maximal activity concentration (AC50) in experiment [3] is 0.423 µM (active).
Consider `c1ccc2c(c1)Nc1ccccc1S2`, for which the molecule was classed as inactive in experiment [7], in experiment [10] and in experiment [8].
Turning to `CC(Cl)CN(C)C` (stereo unspecified), in experiment [9], the call was inactive.
For the molecule `CCC(C)(C)c1ccc(O)cc1`, the AC50 in experiment [7] is 2.41 µM (active). Also, in [5], the result was inactive.
On to `O=NN1CCCC1`, for which the call in experiment [7] and in [3] was inactive.
Consider `CCOP(=S)(Oc1ccc([N+](=O)[O-])cc1)c1ccccc1` (stereo unspecified), for which, in [7], the AC50 was 26.4 µM (active). The molecule was classed as inactive in experiment [9].
As to `O=C(CBr)OCc1ccccc1`, the molecule was called inactive in experiment [7] and in experiment [2].
`Cc1cccc(N)c1`: the result in experiment [10] was inactive.
With `c1ccc2c(c1)sc1ccccc12`, in [5], the AC50 is 0.179 µM (active) and the result was inactive.
Take `OCC1CO1` (stereo unspecified): the molecule was classed as inactive in experiment [3].
As to `CCCCN(CCCC)SN(C)C(=O)Oc1cccc2c1OC(C)(C)C2`, the molecule was called inactive in [7] and in [9]. In addition, the AC50 in experiment [8] is 4.72 µM (active).
On to `CCOP(=S)(OCC)SCSCC`, for which the result in experiment [7] and in experiment [2] was inactive.
In the case of `CCCCOCCOP(=O)(OCCOCCCC)OCCOCCCC`, the molecule was classed as inactive in experiment [7] and in experiment [10]. Moreover, the AC50 in experiment [3] is 5.67 µM (active).
For `CC(C)Nc1ccc(Nc2ccccc2)cc1`, in experiment [5], the AC50 was 25 µM (active).
As to `Nc1cc2c3c(c1)C(c1ccccc1)=N[C@@H](NC(=O)c1cccnc1)C(=O)N3CC2`, the molecule was called inactive in [7] and in experiment [9].
`CCOP(=S)(NC(C)C)Oc1ccccc1C(=O)OC(C)C` (stereo unspecified): the outcome in experiment [5] was inactive.
Consider `CC(C)(C)N(NC(=O)c1ccc(Cl)cc1)C(=O)c1ccccc1`, for which the outcome in [7] and in experiment [3] was inactive.
Consider `CCCCC(CC)COC(=O)c1c(Br)c(Br)c(Br)c(Br)c1C(=O)OCC(CC)CCCC` (stereo unspecified), for which, in [7], the molecule was called inactive. Further, the AC50 in experiment [5] is 6.58 µM (active) and 6.59 µM (active).
Consider `CCCCN(CC)C(=O)SCCC`, for which the molecule was classed as inactive in [7] and in experiment [3].
`CN(C)C(=O)Cl`: the result in [2] was inactive.
Regarding `ClC1=C(Cl)C2(Cl)C3C(Cl)C(Cl)CC3C1(Cl)C2(Cl)Cl` (stereo unspecified), the molecule was classed as inactive in experiment [7], in experiment [2] and in experiment [5].
`CCCCc1ccc(O)cc1`: the AC50 in [7] is 10.5 µM (active). Besides, the molecule was classed as inactive in experiment [10].
Turning to `O=P(Oc1ccccc1)(Oc1ccccc1)Oc1ccccc1`, in experiment [7], the AC50 is 12.2 µM (active). Further, in [2], the outcome was inactive.
In the case of `C=CC(=O)OCC(CC)(COC(=O)C=C)COC(=O)C=C`, the AC50 in experiment [5] was 14 µM (active).
`CO/N=C(/C(=O)OC)c1ccccc1COc1ccccc1C`: the call in [4] and in [3] was inactive.
As to `CCCCN(CCCC)N=O`, the molecule was called inactive in experiment [2] and in experiment [3]. Also, the AC50 in [8] is 25 µM (active).
As to `O=C(O)C(Cl)Cl`, the result in experiment [2] and in experiment [8] was inactive.
